The text below walks through data of PubChem BioAssay (EPA / NIEHS).

The structures appear in SMILES notation. Activity calls are given as the source filed them. How the source made its calls: active means hit-call score of the fitted dose curve at least 0.9, where 1 is the maximum; inactive means score below 0.9.

Chain of Hypoxia-inducible factor 1-alpha (Homo sapiens) (Q16665 whole entry, looked up): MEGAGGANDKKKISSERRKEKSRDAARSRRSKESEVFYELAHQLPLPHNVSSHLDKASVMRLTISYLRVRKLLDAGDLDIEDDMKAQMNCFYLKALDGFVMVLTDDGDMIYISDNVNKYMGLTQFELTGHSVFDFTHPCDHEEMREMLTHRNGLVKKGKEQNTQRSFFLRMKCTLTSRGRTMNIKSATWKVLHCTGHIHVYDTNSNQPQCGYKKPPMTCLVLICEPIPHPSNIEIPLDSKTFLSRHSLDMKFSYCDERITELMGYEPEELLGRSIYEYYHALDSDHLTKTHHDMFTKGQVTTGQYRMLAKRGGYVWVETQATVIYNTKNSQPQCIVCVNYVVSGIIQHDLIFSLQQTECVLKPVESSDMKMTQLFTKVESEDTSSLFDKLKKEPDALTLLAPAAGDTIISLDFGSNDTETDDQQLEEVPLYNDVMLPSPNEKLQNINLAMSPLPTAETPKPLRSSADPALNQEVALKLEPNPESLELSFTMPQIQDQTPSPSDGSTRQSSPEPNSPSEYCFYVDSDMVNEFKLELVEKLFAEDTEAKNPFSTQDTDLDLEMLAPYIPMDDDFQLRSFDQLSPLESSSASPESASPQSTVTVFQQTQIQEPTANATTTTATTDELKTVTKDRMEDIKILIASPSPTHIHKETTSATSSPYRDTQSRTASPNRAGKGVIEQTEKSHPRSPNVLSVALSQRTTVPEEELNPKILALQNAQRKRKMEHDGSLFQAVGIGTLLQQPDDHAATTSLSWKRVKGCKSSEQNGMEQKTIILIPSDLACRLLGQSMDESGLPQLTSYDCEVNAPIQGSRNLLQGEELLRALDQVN
Chain of Hepatocyte nuclear factor 6 (Homo sapiens) (Q9UBC0 whole entry, looked up, the tested form may be a part): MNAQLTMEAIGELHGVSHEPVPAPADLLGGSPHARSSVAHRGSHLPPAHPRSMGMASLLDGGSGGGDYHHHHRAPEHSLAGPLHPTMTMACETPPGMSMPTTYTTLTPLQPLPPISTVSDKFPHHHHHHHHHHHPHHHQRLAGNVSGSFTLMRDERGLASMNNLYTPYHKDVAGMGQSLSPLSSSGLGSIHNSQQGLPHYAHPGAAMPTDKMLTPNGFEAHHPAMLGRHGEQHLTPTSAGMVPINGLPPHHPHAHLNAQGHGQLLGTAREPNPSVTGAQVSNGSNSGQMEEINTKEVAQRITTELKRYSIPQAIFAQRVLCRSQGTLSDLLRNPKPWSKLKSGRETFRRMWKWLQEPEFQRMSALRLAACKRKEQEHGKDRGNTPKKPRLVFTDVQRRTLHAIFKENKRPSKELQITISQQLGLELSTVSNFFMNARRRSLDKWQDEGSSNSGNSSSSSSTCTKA

System in the first assay: not listed separately
The assay can be described thus: ATG_M_06_CIS: Attagene CIS-FACTORIAL HepG2 Assay for M06 Transcription Factor (Internal Marker) (AID 2282950). The following applies: HepG2 Attagene CIS-FACTORIAL M06 internal marker reporter; actives raise or lower the signal. The method in brief: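 Steps: transfect HepG2 with multiplexed cis-element reporter constructs; dose chemical 24 h; extract RNA with DNase treatment; reverse-transcribe, PCR-amplify, 6-FAM label, HpaI digest; separate fragments by capillary electrophoresis. Activity fitted both directions versus DMSO.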
With `[Cl][Nd]([Cl])[Cl]`, the compound was classed as inactive.

Take `CC/C=C\C/C=C\C/C=C\CCCCCCCC(=O)O`: the compound was classed as inactive.

As to `CCOC(=O)CC`, the compound was classed as inactive.

Take `Nc1ccc(-c2ccc(F)cc2)cc1`: the compound was classed as inactive.

Turning to `CC(=O)Oc1ccc(C(C)=O)cc1`, the outcome was inactive.

Regarding `C=C(C)C(=O)OCC(C)C`, the compound was classed as inactive.

For the compound `O=C(Nc1ccccc1)c1ccccc1O`, the outcome was inactive.

On to `CC(C)c1ccc(C#N)cc1`, for which the call was inactive.

On to `O=C1OC(=O)c2cc(Oc3ccc4c(c3)C(=O)OC4=O)ccc21`, for which the result was inactive.

Consider `COc1cc(C)ccc1C(C)C`, for which the call was inactive.

As for `Cc1cccc(N)n1`, the outcome was inactive.

`COc1ccc([C@@H]2CC(=O)c3c(O)cc(O[C@@H]4O[C@H](CO[C@@H]5O[C@@H](C)[C@H](O)[C@@H](O)[C@H]5O)[C@@H](O)[C@H](O)[C@H]4O)cc3O2)cc1OC`: the compound was called inactive.

Turning to `c1cc(N(CC2CO2)CC2CO2)ccc1OCC1CO1` (stereo unspecified), the compound was classed as inactive.

Turning to `CCCCC(CC)CCC(CC(C)C)OS(=O)(=O)O` (stereo unspecified), the call was inactive.

With `[Cl][Bi]([Cl])([c]1ccccc1)([c]1ccccc1)[c]1ccccc1`, the compound was classed as inactive.

Take `O=C(O)C(c1ccc(Cl)cc1)c1ccc(Cl)cc1`: the outcome was inactive.

Regarding `CC1=Nc2ccc3ccccc3c2C1(C)C`, the call was inactive.

As to `O=c1c2ccccc2nnn1CCl`, the result was inactive.

Turning to `CN(C)c1ccc(N=Nc2ccccc2C(=O)O)cc1`, the compound was called inactive.

For the compound `S=C(NC1CCCCC1)NC1CCCCC1`, the compound was classed as inactive.

For `COc1cc(NC(=O)CC(C)=O)c(OC)cc1Cl`, the compound was called inactive.

For `O=C(/C=C/C=C/c1ccc2c(c1)OCO2)N1CCCCC1`, the compound was classed as inactive.

Take `CC(C)COC(=O)C=Cc1ccccc1`: the call was inactive.

Consider `CCN(CCO)c1cccc(C)c1`, for which the compound was classed as inactive.

`C=C[Si](OC(C)=O)(OC(C)=O)OC(C)=O`: the compound was called inactive.

In the case of `CCCC(=O)OCc1ccccc1`, the outcome was inactive.

`O=C(Cl)c1cc(C(=O)Cl)cc(C(=O)Cl)c1`: the compound was classed as inactive.

For the compound `CC(=O)OCC(C)OC(C)=O` (stereo unspecified), the result was inactive.

Consider `Nc1cccc(C(F)(F)F)c1`, for which the compound was classed as inactive.

With `Cc1ccc(N/N=c2\c(=O)cc/c(=N/Nc3ccc(S(=O)(=O)O)cc3)c2=O)c(C)c1`, the outcome was inactive.

`Cc1cc(C)c(C)cc1C`: the call was inactive.

Take `Cc1cc(C)c(C)c(C)c1`: the compound was called inactive.

Take `CC(C)CC(O)Cc1ccccc1` (stereo unspecified): the outcome was inactive.

Turning to `C=C(C)C(=O)OCCOc1ccccc1`, the compound was called inactive.

With `C=CCCCCCCCCC(=O)OCCCC`, the outcome was inactive.

The target of another assay is Hypoxia-inducible factor 1-alpha (Homo sapiens) (UniProt Q16665). The assay can be described thus: ATG_HIF1a_CIS: Attagene CIS-FACTORIAL HepG2 Assay for human Hypoxia Inducible Factor 1 (HIF1A) (AID 2282951). The note with it: HepG2 Attagene cis-factorial HIF1a reporter transcription; actives raise or lower the signal. Put shortly:
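HepG2 cells transiently transfected with multiple cis-regulated reporter transcription units measure endogenous transcription factor activity. After 24 h exposure, reporter mRNA is quantified by RT-PCR with 6-FAM labelling, HpaI digestion and capillary electrophoresis. Bidirectional fitting against DMSO.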
`[Cl][Nd]([Cl])[Cl]`: the compound was classed as inactive.

Consider `CC/C=C\C/C=C\C/C=C\CCCCCCCC(=O)O`, for which the compound was classed as inactive.

For the compound `CCOC(=O)CC`, the result was inactive.

Consider `Nc1ccc(-c2ccc(F)cc2)cc1`, for which the result was inactive.

Take `CC(=O)Oc1ccc(C(C)=O)cc1`: the compound was called inactive.

On to `C=C(C)C(=O)OCC(C)C`, for which the result was inactive.

As for `O=C(Nc1ccccc1)c1ccccc1O`, the compound was classed as inactive.

In the case of `CC(C)c1ccc(C#N)cc1`, the call was inactive.

As to `CCCCCCCCCCC=CC#N`, the outcome was inactive.

Turning to `O=C1OC(=O)c2cc(Oc3ccc4c(c3)C(=O)OC4=O)ccc21`, the call was inactive.

On to `Cc1cccc(N)n1`, for which the compound was classed as inactive.

Regarding `O=S(=O)(O)CC(O)CCl` (stereo unspecified), the compound was called inactive.

On to `COc1ccc([C@@H]2CC(=O)c3c(O)cc(O[C@@H]4O[C@H](CO[C@@H]5O[C@@H](C)[C@H](O)[C@@H](O)[C@H]5O)[C@@H](O)[C@H](O)[C@H]4O)cc3O2)cc1OC`, for which the result was inactive.

Regarding `c1cc(N(CC2CO2)CC2CO2)ccc1OCC1CO1` (stereo unspecified), the AC50 was 39.6 µM (active).

On to `CCCCC(CC)CCC(CC(C)C)OS(=O)(=O)O` (stereo unspecified), for which the call was inactive.

For `[Cl][Bi]([Cl])([c]1ccccc1)([c]1ccccc1)[c]1ccccc1`, the compound was classed as inactive.

For the compound `O=C(O)C(c1ccc(Cl)cc1)c1ccc(Cl)cc1`, the AC50 is 72.1 µM (active).

As to `CC1=Nc2ccc3ccccc3c2C1(C)C`, the compound was classed as inactive.

For the compound `O=c1c2ccccc2nnn1CCl`, the compound was called inactive.

On to `CN(C)c1ccc(N=Nc2ccccc2C(=O)O)cc1`, for which the concentration at half-maximal activity (AC50) was 17.9 µM (active).

For the compound `S=C(NC1CCCCC1)NC1CCCCC1`, the result was inactive.

Regarding `COc1cc(NC(=O)CC(C)=O)c(OC)cc1Cl`, the outcome was inactive.

Consider `CC(C)COC(=O)C=Cc1ccccc1`, for which the call was inactive.

For `CCN(CCO)c1cccc(C)c1`, the compound was classed as inactive.

Turning to `C=C[Si](OC(C)=O)(OC(C)=O)OC(C)=O`, the compound was called inactive.

As to `CCCC(=O)OCc1ccccc1`, the result was inactive.

On to `O=C(Cl)c1cc(C(=O)Cl)cc(C(=O)Cl)c1`, for which the call was inactive.

On to `CC(=O)OCC(C)OC(C)=O` (stereo unspecified), for which the result was inactive.

`Nc1cccc(C(F)(F)F)c1`: the call was inactive.

On to `Cc1ccc(N/N=c2\c(=O)cc/c(=N/Nc3ccc(S(=O)(=O)O)cc3)c2=O)c(C)c1`, for which the compound was classed as inactive.

Regarding `Cc1cc(C)c(C)cc1C`, the outcome was inactive.

Turning to `CCC(Cc1ccccc1)(C(=O)c1ccc(N2CCOCC2)cc1)N(C)C` (stereo unspecified), the half-maximal activity concentration (AC50) is 22.9 µM (active).

As for `Cc1cc(C)c(C)c(C)c1`, the outcome was inactive.

`CC(C)CC(O)Cc1ccccc1` (stereo unspecified): the compound was called inactive.

`C=C(C)C(=O)OCCOc1ccccc1`: the outcome was inactive.

As for `C=CCCCCCCCCC(=O)OCCCC`, the outcome was inactive.

The target of the next assay is Hepatocyte nuclear factor 6 (Homo sapiens) (UniProt Q9UBC0). As to the kind of experiment: ATG_HNF6_CIS: Attagene CIS-FACTORIAL HepG2 Assay for human Hepatocyte Nuclear Factor 6 (HNF6) (AID 2282952). The note with it: HepG2 Attagene cis-factorial HNF6 reporter transcription; actives raise or lower the signal. The method in brief:
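Twenty-four-hour chemical treatment of reporter-transfected HepG2 cells precedes RNA isolation, DNase-treated reverse transcription and PCR of reporter sequences. Labelled fragments are sized by capillary electrophoresis and fitted bidirectionally versus DMSO.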
Consider `[Cl][Nd]([Cl])[Cl]`, for which the result was inactive.

As to `CC/C=C\C/C=C\C/C=C\CCCCCCCC(=O)O`, the outcome was inactive.

Consider `CCOC(=O)CC`, for which the compound was called inactive.

As for `Nc1ccc(-c2ccc(F)cc2)cc1`, the compound was called inactive.

For the compound `CC(=O)Oc1ccc(C(C)=O)cc1`, the compound was classed as inactive.

Take `C=C(C)C(=O)OCC(C)C`: the call was inactive.

In the case of `O=C(Nc1ccccc1)c1ccccc1O`, the compound was called inactive.

As to `CC(C)c1ccc(C#N)cc1`, the call was inactive.

With `CCCCCCCCCCC=CC#N`, the outcome was inactive.

As to `O=C1OC(=O)c2cc(Oc3ccc4c(c3)C(=O)OC4=O)ccc21`, the compound was called inactive.

With `Cc1cccc(N)n1`, the call was inactive.

Take `O=S(=O)(O)CC(O)CCl` (stereo unspecified): the compound was classed as inactive.

Take `COc1ccc([C@@H]2CC(=O)c3c(O)cc(O[C@@H]4O[C@H](CO[C@@H]5O[C@@H](C)[C@H](O)[C@@H](O)[C@H]5O)[C@@H](O)[C@H](O)[C@H]4O)cc3O2)cc1OC`: the outcome was inactive.

`c1cc(N(CC2CO2)CC2CO2)ccc1OCC1CO1` (stereo unspecified): the result was inactive.

On to `CCCCC(CC)CCC(CC(C)C)OS(=O)(=O)O` (stereo unspecified), for which the result was inactive.

With `[Cl][Bi]([Cl])([c]1ccccc1)([c]1ccccc1)[c]1ccccc1`, the compound was classed as inactive.

For the compound `O=C(O)C(c1ccc(Cl)cc1)c1ccc(Cl)cc1`, the compound was called inactive.

With `CC1=Nc2ccc3ccccc3c2C1(C)C`, the outcome was inactive.

In the case of `O=c1c2ccccc2nnn1CCl`, the result was inactive.

On to `CN(C)c1ccc(N=Nc2ccccc2C(=O)O)cc1`, for which the compound was called inactive.

In the case of `S=C(NC1CCCCC1)NC1CCCCC1`, the compound was classed as inactive.

As for `COc1cc(NC(=O)CC(C)=O)c(OC)cc1Cl`, the compound was called inactive.

On to `O=C(/C=C/C=C/c1ccc2c(c1)OCO2)N1CCCCC1`, for which the call was inactive.

Regarding `CC(C)COC(=O)C=Cc1ccccc1`, the result was inactive.

Consider `CCN(CCO)c1cccc(C)c1`, for which the outcome was inactive.

On to `C=C[Si](OC(C)=O)(OC(C)=O)OC(C)=O`, for which the outcome was inactive.

For the compound `O=C(Cl)c1cc(C(=O)Cl)cc(C(=O)Cl)c1`, the outcome was inactive.

For `CC(=O)OCC(C)OC(C)=O` (stereo unspecified), the result was inactive.

Take `Nc1cccc(C(F)(F)F)c1`: the result was inactive.

For the compound `Cc1ccc(N/N=c2\c(=O)cc/c(=N/Nc3ccc(S(=O)(=O)O)cc3)c2=O)c(C)c1`, the compound was called inactive.

For `CCC(Cc1ccccc1)(C(=O)c1ccc(N2CCOCC2)cc1)N(C)C` (stereo unspecified), the outcome was inactive.

Take `Cc1cc(C)c(C)c(C)c1`: the compound was called inactive.

As for `CC(C)CC(O)Cc1ccccc1` (stereo unspecified), the outcome was inactive.

As for `C=C(C)C(=O)OCCOc1ccccc1`, the compound was classed as inactive.

On to `C=CCCCCCCCCC(=O)OCCCC`, for which the result was inactive.

By AC50 is commonly meant the concentration giving half of the maximal activity seen.
